High-throughput results: PubChem, Sanford-Burnham Center for Chemical Genomics
Cardio protect = modulators protecting cardiomyocytes from myocardial damage. H9c2 cardiomyocytes, H2O2 injury protection, ATPLite, 2 h. AID 588492. actives 0.63% (n = 360,000). protection from H2O2 cell death, % at 20 µM;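 active means compounds giving at least 50% protection of heart cells from peroxide-induced death in the single-dose screen, raw or plate-pattern-corrected value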
A3A deaminase = blocks human APOBEC3A ssDNA deamination. P31941. recombinant A3A, FAM/TAMRA ssDNA deamination fluorescence. inhibition, % at 20 µM. actives 0.41% (n = 330,000);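 active means at least 40% inhibition at 20 µM here, with at most 30% in a related deaminase screen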
Target sequence (P31941 whole entry, looked up): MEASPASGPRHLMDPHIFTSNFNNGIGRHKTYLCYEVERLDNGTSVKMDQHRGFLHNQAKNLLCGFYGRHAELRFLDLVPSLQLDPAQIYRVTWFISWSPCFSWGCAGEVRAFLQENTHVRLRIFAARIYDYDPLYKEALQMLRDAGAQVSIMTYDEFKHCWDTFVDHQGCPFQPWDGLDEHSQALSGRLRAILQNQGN
TAG inh = triacylglycerol accumulation inhibition; inhibition, % at 12.5 µM; H9c2 cells, Nile Red lipid (TAG) fluorescence; cells loaded with 200 µM oleic acid; actives 0.66% (n = 230,000);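 active means pattern-corrected inhibition of lipid staining of at least 50% with the nuclear-stain viability signal not falling by more than 50%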
NadD block = blocks S. aureus nicotinate mononucleotide adenylyltransferase. purified NadD enzyme, colorimetric absorbance read-out. inhibition, % at 20 µM. actives 0.78% (n = 360,000); in the data active means inhibition above about 26%
PfG6PD inh = PfG6PD (Plasmodium falciparum) enzyme inhibition | PfGluPho enzyme, NADPH resazurin-diaphorase fluorescence | inhibition, % at 20 µM | actives 0.78% (n = 350,000);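 active means inhibition reaching at least a set limit at 20 µM in the primary screen, cut at about 59% in these data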
A3G deaminase = APOBEC3G (human) deaminase inhibition; recombinant A3G, ssDNA deamination FAM/TAMRA fluorescence; inhibition, % at 20 µM; actives 0.28% (n = 330,000); Q9HC16;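 active means inhibition of at least 40% at 20 µM, with no more than 30% in the related APOBEC3A deaminase screen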
Target sequence (Q9HC16 whole entry, looked up): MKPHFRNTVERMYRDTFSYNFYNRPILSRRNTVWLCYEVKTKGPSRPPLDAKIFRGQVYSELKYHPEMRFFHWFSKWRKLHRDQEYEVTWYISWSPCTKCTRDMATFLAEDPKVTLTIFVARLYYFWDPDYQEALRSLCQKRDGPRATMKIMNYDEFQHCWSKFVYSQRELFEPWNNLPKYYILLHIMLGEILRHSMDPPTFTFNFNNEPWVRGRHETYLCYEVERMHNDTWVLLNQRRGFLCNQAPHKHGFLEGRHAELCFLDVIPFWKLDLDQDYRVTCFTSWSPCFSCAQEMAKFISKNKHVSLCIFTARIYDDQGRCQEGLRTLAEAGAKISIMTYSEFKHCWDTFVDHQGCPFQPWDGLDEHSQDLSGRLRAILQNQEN
NadD conf = NadD (S. aureus) inhibition, single concentration confirmation | shares compounds with NadD block | purified S. aureus NadD, colorimetric enzyme assay | inhibition, % at 20 µM | actives 13% (n = 2,000) | AID 624309; in the data active means inhibition mostly above about 42%, no sharp cut-off; inactive means mostly below about 42%
A number is an active result; 0 = inactive; - = no result given; ! = not active in a repeat. The list is not random: actives were taken first. Their share in the collection is about 2.9%.

SMILES	Cardio protect	A3A deaminase	TAG inh	NadD block	PfG6PD inh	A3G deaminase	NadD conf
Oc1ccc(-c2nc3ccccc3s2)c(O)c1	0	0	0	0	0	0	-
CCOc1ccc(N=C2SC(C(=O)Nc3ccccc3C#N)C(N)=C2C(=O)Nc2ccc(Cl)cc2)cc1 (stereo unspecified)	0	0	-	31	0	0	0
CC(C)(C)c1ccc(C(=O)N/C(=C\c2cccc([N+](=O)[O-])c2)C(=O)Nc2cccc(C(=O)O)c2)cc1	0	0	0	31	0	0	0
CC(C)C[C@H]1CN([C@@H](Cc2ccc(O)cc2)CN2CCC[C@@H]2CN2C(=O)C(=O)NC[C@@H]2Cc2ccccc2)C(=O)C(=O)N1CC1CCCCC1	0	-	0	31	0	-	0
CC1CCCCN1CC(O)COCc1ccccc1 (stereo unspecified)	0	-	-	0	0	-	-
O=C(c1ccccc1)c1ccccc1N1C(=O)C=CC1=O	0	0	0	0	0	0	-
Cc1ccc(-c2csc(C3=C(O)CN(NC(=O)c4ccc([N+](=O)[O-])cc4)C3=N)n2)cc1	0	0	0	30	0	0	0
O[C@H]1C[C@H](c2ccc(Cl)cc2)N(CC2CCCCC2)C[C@@H]1n1cc(C2CC2)nn1	0	-	0	0	0	-	-
O=C(Nc1ccc2c(c1)OCO2)C1CCN(S(=O)(=O)c2cccs2)CC1	0	0	-	0	0	0	-
COc1ccc(-n2cc(CNCCc3cnc[nH]3)c(-c3cccc(F)c3)n2)cc1	0	0	0	0	0	0	-
O=c1cc(CN2CCN(C/C=C/c3ccccc3)CC2)c2cc(O)c(-c3ccccc3)cc2o1	0	0	-	39	0	0	0
C=CCN(CC=C)S(=O)(=O)c1ccc(NC(=S)NC(=O)/C=C/c2cccc3ccccc23)cc1	0	0	0	30.6	0	0	0
Cc1cc2oc(=O)cc(CN3CCN(S(=O)(=O)c4cccs4)CC3)c2cc1C	0	0	0	0	0	0	-
O=C(NC(=S)Nc1ccccc1N1CCCC1)c1ccc(-c2cccc([N+](=O)[O-])c2)o1	0	0	-	32	0	0	0
CC(=O)c1ccc(NC(=O)COC(=O)c2c3c(nc4ccccc24)/C(=C\c2cccs2)CCC3)cc1	0	0	-	27	0	0	0
N#Cc1ccc(-c2ccc(OCC(O)CN3CCCCC3)cc2)cc1 (stereo unspecified)	0	0	-	0	0	0	-
Oc1ccc(C[C@H]2CNC(=S)N2C[C@H]2CCCN2C[C@H](Cc2ccccc2)N2C[C@H](Cc3ccccc3)N(CC3CCCCC3)C2=S)cc1	-	-	-	39	-	-	0
O=C(COc1ccc(F)cc1)NCC1(N2CCCCC2)CCCCC1	0	0	0	0	0	0	-
Cc1ccccc1N1CCN(C(=O)NCc2cccc(Cl)c2)CC1	0	0	-	0	0	0	-
Cc1ccc(NC(=O)c2sc3nc4c(c(-c5ccco5)c3c2N)CCC4)cc1	0	0	0	31	0	0	0
Cc1cc(C)n(-c2ccc(NC(=O)C3CCN(Cc4ccc(C)o4)CC3)cc2)n1	0	0	-	0	0	0	-
O=C(CCc1ccc(S(=O)(=O)N2CCOCC2)cc1)N/N=C/c1ccc(F)cc1F	0	0	0	0	0	0	-
CCOC(=O)C1Nc2ccc(Br)cc2C2C=CCC12 (stereo unspecified)	0	0	0	0	0	0	-
Cc1nc2ccc(Br)cn2c1C(=O)N/N=C\c1ccccc1Cl	0	0	0	0	0	0	-
Cc1ccc(S(=O)(=O)N2CCOCC2)cc1NC(=O)CN1CCN(C)CC1	0	0	0	0	0	0	-
SMILES	Cardio protect	A3A deaminase	TAG inh	NadD block	PfG6PD inh	A3G deaminase	NadD conf
NC(=O)[C@H]1CC2(CC(c3cccc(NC(=O)COc4ccc(Cl)cc4)c3)=NO2)CN1C(=O)Cc1ccc([N+](=O)[O-])cc1 (stereo partly specified)	0	0	0	32.6	0	0	0
C=C1CN(Cc2ccccc2)S(=O)(=O)c2ccccc21	0	0	0	42	0	0	0
Cc1ccccc1[C@H](NC1c2ccccc2C=Cc2ccccc21)P(=O)(c1ccccc1)c1ccccc1	-	-	-	31	-	-	0
CC(C)C[C@H]1CN([C@@H](Cc2ccc(O)cc2)CN2CCC[C@H]2CN2C(=O)C(=O)NC[C@@H]2Cc2ccccc2)C(=O)C(=O)N1CC1CCCCCC1	-	-	-	30	-	-	0
CC(C)C[C@H]1CN([C@@H](Cc2ccc(O)cc2)CN2CCC[C@@H]2CN2C(=S)NC[C@@H]2Cc2ccccc2)C(=S)N1CC1CCCCCC1	0	-	-	0	-	-	-
O=S(=O)(O)c1cc(O)c2ccc(Nc3ccccc3)cc2c1	0	-	0	33	0	-	66
Cn1c(C(=O)N2CCCC(Nc3ccc(F)cc3)C2)cc2ccccc21 (stereo unspecified)	0	0	-	0	0	0	-
Cc1nc2oc3c(NCc4ccccn4)ncnc3c2c2c1COC(C)(C)C2	0	0	0	0	0	0	-
O=S(=O)(Nc1cccc(-c2ccc(N3CCCCCC3)nn2)c1)c1cccc(F)c1	0	0	-	30.8	0	0	0
Cc1ccccc1NC(=O)c1sc2nc3c(c(-c4ccco4)c2c1N)CCCC3	0	0	0	33	0	0	0
Nc1cc(=O)[nH]c(SCC(=O)N2N=C(c3ccc4ccccc4c3)CC2c2ccccc2)n1 (stereo unspecified)	0	0	0	40	0	0	0
Cc1ccc(Cl)cc1Nc1nc(-c2sc(NC(=O)c3ccco3)nc2C)cs1	0	0	0	36	0	0	0
Nc1c(C(=O)Nc2ccc(Br)cc2)sc2nc(-c3ccco3)ccc12	0	0	-	51	0	0	0
Oc1ccc(CCNc2ncnc3ccc(Cl)cc23)cc1	0	0	0	0	0	0	-
Cn1nc(C(=O)Nc2nc(-c3ccc(F)cc3)cs2)ccc1=O	0	0	0	0	0	0	-
CC(C)C[C@H]1CN([C@@H](Cc2ccc(O)cc2)CN2CCCC2CN2C(=S)NC[C@@H]2Cc2ccccc2)C(=S)N1CC1CCCCC1 (stereo partly specified)	-	-	-	0	-	-	-
Cc1cccc(-n2nc(C(=O)Nc3ccccc3)n3c(=O)cc(-c4ccccc4)nc23)c1	0	0	-	30	0	0	0
O=C(/C=C/c1ccc(F)cc1)NC(=S)NNC(=O)[C@H]1C[C@@H]1c1ccccc1	0	0	-	40	0	0	0
